This is a sample that favours compounds with a hit; in the whole collection about 11% have one here.
ALDH1A1 inh: blocks purified human ALDH1A1 activity; AID 1030; P00352; Potency, µM (highest dose often 75.3 µM), usual class: inhibitors; hit rate 7.3% among 220,000; Purified ALDH1A1, NADH fluorescence, propionaldehyde substrate; active = well fitted inhibition curve with a large enough effect, not every such curve was filed as active; inconclusive = small, poorly fitted or top-dose-only effect, or another doubt; inactive = no such curve, though single readings can be large or run the other way
HTT aggregate: inhibitors of mutant huntingtin aggregate formation in PC12 cells; AID 1688; hit rate 1.1% among 220,000; Potency, µM (top dose mostly 46.1 µM), actives largely listed as inhibitors; PC12 HttQ103-GFP aggregates, Acumen cytometry, 40 h; note: nearly all actives have a fitted effect of over 60% in size
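Compounds (qHTS titration) were added to PC12 cells expressing an ecdysone-driven HTT exon 1 Q103–GFP fusion after induction with 100 nM tebufenozide. Aggregate formation was measured as GFP objects in cell lysates.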
RGS12 GoLoco inh: RGS12 GoLoco-Gai1 interaction inhibition | P63096 | Gai1:RGS12 GoLoco peptide FP, rhodamine, 10 min | Potency, µM (highest dose often 61.6 µM), hits mostly inhibitors | hit rate 0.44% among 230,000; active = well fitted inhibition curve with a large enough effect, not every such curve was filed as active; inactive = no such curve, though single readings can be large or run the other way; note: nearly all actives have a fitted effect of over 30% in size
Target sequence (P63096 whole entry, looked up): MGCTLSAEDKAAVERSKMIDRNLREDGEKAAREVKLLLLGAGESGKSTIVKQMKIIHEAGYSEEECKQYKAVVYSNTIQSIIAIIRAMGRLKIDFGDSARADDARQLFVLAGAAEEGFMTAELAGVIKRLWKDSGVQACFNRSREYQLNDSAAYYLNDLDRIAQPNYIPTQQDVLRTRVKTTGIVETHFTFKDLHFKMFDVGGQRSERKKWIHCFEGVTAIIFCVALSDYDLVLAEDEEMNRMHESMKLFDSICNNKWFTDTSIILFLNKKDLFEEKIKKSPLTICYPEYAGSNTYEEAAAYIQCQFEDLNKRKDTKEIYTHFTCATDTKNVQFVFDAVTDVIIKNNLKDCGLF
HTT ATP protect: protects HTT-Q103 PC12 cells, measured by ATP. hit rate 0.14% among 230,000. Potency, µM (doses to about 56.4 µM), hits mostly activators. PC12 HTT-Q103 induced, cytoprotection, ATP luminescence, 40 h; note: nearly all actives have a fitted effect of over 45% in size
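Compounds were screened for protection of PC12 cells against cell death after tebufenozide induction (100 nM final) of mutant Huntingtin exon 1 (Q103) fused to GFP.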
PNC assembly inh: blocks assembly of the perinucleolar compartment. PC3M PTB-GFP, PNC prevalence imaging, 16 h; hits give low values. activity change (PNC), negative = inhibition, % at 10 µM. hit rate 3.1% among 140,000;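 active = readout at or below -70, meaning at least 70% loss of cells showing the perinucleolar compartment, a nuclear body marking cancer cells; inconclusive = readout between -30 and a set limit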
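Read-out is percentage of cells bearing a perinucleolar compartment, from automated 20x imaging of fixed, Hoechst-stained PC3M PTB-GFP cells. Cells were seeded 4 h, then exposed 16 h to compound (23 nl of library stock) in duplicate plates.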
HPGD block: HPGD (human) dehydrogenase inhibition; P15428; purified HPGD, NADH fluorescence kinetic, PGE2 substrate; Potency, µM, usual class: inhibitors; hit rate 4.3% among 150,000; AID 894; active = well fitted inhibition curve with a large enough effect, not every such curve was filed as active; inconclusive = small, poorly fitted or top-dose-only effect, or another doubt; inactive = no such curve, though single readings can be large or run the other way
Target sequence (P15428 whole entry, looked up): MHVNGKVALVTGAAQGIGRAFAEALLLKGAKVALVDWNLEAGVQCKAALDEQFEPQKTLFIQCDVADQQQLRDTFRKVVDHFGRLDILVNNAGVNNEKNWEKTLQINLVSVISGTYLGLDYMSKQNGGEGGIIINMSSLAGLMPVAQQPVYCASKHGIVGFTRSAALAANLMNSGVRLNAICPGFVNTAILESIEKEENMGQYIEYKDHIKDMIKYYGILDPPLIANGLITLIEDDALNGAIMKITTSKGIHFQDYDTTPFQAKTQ
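NADH formation kinetics: reaction with 30 uM PGE2 and 1 mM NAD+ (final), 20 nM enzyme, Tris-HCl pH 8 with Tween 20, after 15 min compound preincubation at room temperature. Fluorescence change, last versus first of five reads.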
Of the large screens only hits and unclear results are named; the others gave an inactive call. Unless noted, calls come from the whole dose curve; as a rule, active = well fitted curve in the direction sought with a large enough effect; inconclusive = small, poorly fitted or top-dose-only effect, or another doubt; inactive = no such curve, though single readings can be large; an effect the other way counts as inactive or inconclusive.

Fc1cccc(CSc2ccc3nnc(-c4cccnc4)n3n2)c1	none (no result: PNC assembly inh, HPGD block)
CC[C@]1(O)C[C@H]2CN(CCc3c([nH]c4ccccc34)[C@](C(=O)OC)(c3cc4c(cc3OC)N(C)[C@@H]3[C@](O)(C(=O)OC)[C@H](OC(C)=O)[C@]5(CC)C=CCN6CC[C@]43[C@@H]65)C2)C1	none (no result: ALDH1A1 inh, HTT aggregate, RGS12 GoLoco inh, PNC assembly inh, HPGD block)
CCCCC/C=N/NC(=O)c1[nH]c2ccc([N+](=O)[O-])cc2c1C	ALDH1A1 inh inconclusive (no result: PNC assembly inh, HPGD block)
CC1=CC(=O)C2=C(C)CC[C@@H]3[C@H](OC(=O)[C@H]3C)[C@H]12	none (no result: ALDH1A1 inh, HTT aggregate, RGS12 GoLoco inh, PNC assembly inh, HPGD block)
O=C/C(=C\Nc1ccc(C(=O)N2CCOCC2)cc1)c1nc2ccccc2o1	HTT ATP protect inconclusive (no result: PNC assembly inh, HPGD block)
O=C(Nc1ccc(N2CCN(C(=O)c3ccccc3)CC2)cc1)c1ccc([N+](=O)[O-])o1	ALDH1A1 inh 11µM (no result: PNC assembly inh, HPGD block)
Nc1c(S(=O)(=O)c2cccs2)c2nc3ccccc3nc2n1Cc1cccs1	ALDH1A1 inh inconclusive, HPGD block inconclusive
COc1ccc(NC(=O)Cc2ccc(C)c(C)c2)cc1Cl	ALDH1A1 inh inconclusive (no result: PNC assembly inh, HPGD block)
CN(C)c1ccc2c(c1)OC(N)=C(C#N)C2c1cccc(F)c1 (configuration not stated)	HTT aggregate inconclusive, PNC assembly inh -85.0
Cc1ccc(-c2csc(NC(=O)Cc3ccc(F)cc3)n2)o1	ALDH1A1 inh 3.5µM (no result: PNC assembly inh, HPGD block)
O=C(CC1(O)C(=O)N(C/C=C/c2ccccc2)c2ccccc21)c1ccccn1 (configuration not stated)	ALDH1A1 inh 0.79µM, PNC assembly inh inconclusive (no result: RGS12 GoLoco inh, HPGD block)
COc1ccccc1-n1c(=S)sc2c(=O)n(Cc3ccco3)c(SC)nc21	ALDH1A1 inh 20µM, PNC assembly inh inconclusive
CN(C)c1ncc2nc(-c3ccc(Cl)cc3)c(=O)n(C3CC3)c2n1	ALDH1A1 inh inconclusive, HPGD block inconclusive (no result: HTT aggregate, PNC assembly inh)
CC(=O)c1ccc(Cc2ccccc2)cc1	none (no result: PNC assembly inh, HPGD block)
CCCCNC(=O)c1onc(CSc2ccc(C(C)C)cc2)c1C(=O)O	HPGD block 10µM
CC#CCN1c2ccccc2[C@]23C[C@@H](C(=O)OC)N(S(=O)(=O)c4ccc(C#N)cc4)C2=NC(C(=O)OC)=C(C(=O)OC)[C@H]13	none (no result: HTT aggregate, PNC assembly inh)
O=C1OC(N2CCN(C/C=C/c3ccccc3)CC2)c2ccccc21 (configuration not stated)	PNC assembly inh -86
C=CCNCC(=O)N1N=C(c2ccc3ccccc3c2)CC1c1ccc(OC)cc1 (configuration not stated)	ALDH1A1 inh inconclusive, HTT aggregate 13µM (no result: PNC assembly inh, HPGD block)
C=C1CC[C@@H]2O[C@@]2(C)CC[C@H]2[C@H]1CC2(C)C	none (no result: HTT aggregate, PNC assembly inh)
CCOc1ccc(C(C)(C)C)cc1S(=O)(=O)N1CCOCC1	ALDH1A1 inh 3.2µM, HTT aggregate inconclusive, PNC assembly inh -97
COc1cccc(-c2nnc3sc(-c4ccco4)nn23)c1	ALDH1A1 inh 28µM, HPGD block inconclusive
COc1ccc(NS(=O)(=O)c2cccs2)cn1	none (no result: HTT ATP protect, PNC assembly inh, HPGD block)
Cc1noc(NS(=O)(=O)c2ccc(NC(=O)CSc3nc4c(cc3C#N)CCC4)cc2)c1C	ALDH1A1 inh inconclusive, HPGD block 31.6µM
Cc1ccccc1Nc1nc(N)nc(CSCc2c(C)noc2C)n1	ALDH1A1 inh 14µM, PNC assembly inh inconclusive
CS(=O)(=O)N(CC(=O)N1CCN(c2ccccc2F)CC1)C1CCCCC1	ALDH1A1 inh 7.94µM, PNC assembly inh -88.0
Cc1noc(/C=C/N(C)C)c1S(=O)(=O)N1CCc2ccccc21	ALDH1A1 inh 5.6µM
S=C(NNc1ccnc2cc(Cl)ccc12)Nc1ccccc1Cl	ALDH1A1 inh inconclusive, HPGD block 25µM (no result: HTT ATP protect)
COCCNC(=O)c1cn(C)c2ccccc2c1=O	ALDH1A1 inh 3.5µM (no result: PNC assembly inh, HPGD block)
N=C1C(c2ccccc2)=C(O)C2CCc3ccccc3N12 (configuration not stated)	HPGD block 16µM
C[C@@H]1C=C(C(=O)O)O[C@H](OCc2ccc(CO)cc2)C1	ALDH1A1 inh inconclusive (no result: PNC assembly inh, HPGD block)
COC(=O)CSC1=C(C#N)C(c2ccccc2F)CC(=O)N1 (configuration not stated)	none (no result: ALDH1A1 inh, PNC assembly inh, HPGD block)
Clc1ccc(-c2nnc(CSc3nnc(-c4cccs4)o3)o2)cc1	none
Cc1nc(N)ncc1Sc1ccccc1	none (no result: PNC assembly inh, HPGD block)
O=C(O)CCn1cc(/C=C\C(=O)c2ccc(Cl)cc2)c(-c2cccc(Br)c2)n1	ALDH1A1 inh inconclusive, HTT aggregate inconclusive, HPGD block 25µM (no result: HTT ATP protect)
COC(=O)c1c(-c2ccc(C)cc2)csc1NC(=O)c1c(-c2ccccc2)noc1C	ALDH1A1 inh inconclusive, PNC assembly inh inconclusive, HPGD block inconclusive
Cc1cc(C)cc(C(=O)OCC(=O)Nc2cccc(S(=O)(=O)NC3=NCCCCC3)c2)c1	PNC assembly inh -96
CC(=O)N(C)c1ccc(NS(=O)(=O)Cc2ccccc2)cc1	none
COc1ccccc1C1C(C(=O)c2cc3ccccc3o2)=C(O)C(=O)N1CCN(C)C (configuration not stated)	ALDH1A1 inh 20µM, HTT aggregate inconclusive
Cc1sc2nc(CN3CCOCC3)nc(NS(=O)(=O)c3ccc4c(c3)OCCO4)c2c1C	ALDH1A1 inh 1.26µM
COc1ccc(S(=O)(=O)NC(C)C(=O)Nc2cccc(C(C)=O)c2)cc1 (configuration not stated)	PNC assembly inh -112
Cn1c(N)c(C(=O)c2ccccc2)c(=O)n(C)c1=O	none
CCCC1(C(=O)OC)C=C2C(=C(C)C(=O)C2C)CN1 (configuration not stated)	ALDH1A1 inh inconclusive, HPGD block inconclusive (no result: HTT aggregate, PNC assembly inh)
CC(=O)NS(=O)(=O)c1ccc(Nc2ccc([N+](=O)[O-])c3nonc23)cc1	none (no result: ALDH1A1 inh, PNC assembly inh, HPGD block)
Cc1cccc(CCNC(=O)C2CCC(CNc3c(N4CCCC4)c(=O)c3=O)CC2)c1 (configuration not stated)	ALDH1A1 inh inconclusive, PNC assembly inh inconclusive, HPGD block 12.6µM
CC(C)NC(=O)NC(=O)COC(=O)c1ccc(S(=O)(=O)Nc2ccccc2)cc1	none (no result: PNC assembly inh, HPGD block)
O=C(c1ccc(F)cc1)C1CCN(C(=O)NC2CCCCC2)CC1	ALDH1A1 inh 11.2µM
COc1ccc(NS(=O)(=O)/C=C/c2ccccc2)cc1	ALDH1A1 inh 2.51µM (no result: HTT ATP protect)
COc1ccc(-n2nc(C)c3sc(C)nc3c2=O)cc1	ALDH1A1 inh inconclusive (no result: PNC assembly inh, HPGD block)
Cc1cc(Cl)c(S(=O)(=O)NC2CCCCC2)cc1OCC(=O)Nc1nncs1	ALDH1A1 inh inconclusive, PNC assembly inh -119
Cc1ccc(Cn2cccc2/C=C2/C(=N)N3C=CSC3=NC2=O)cc1	HTT ATP protect inconclusive
OCCN1CCN(C(c2cccs2)c2ccc3cccnc3c2O)CC1 (configuration not stated)	ALDH1A1 inh 1.26µM, HPGD block 3.55µM
C=CCN(C(=O)c1cccc(N2C(=O)C3CC=CC(C)C3C2=O)c1)c1ccccc1 (configuration not stated)	ALDH1A1 inh inconclusive (no result: PNC assembly inh, HPGD block)
CC(=O)Oc1ccc(C(=O)OCC(=O)c2c(N)n(C)c(=O)n(C)c2=O)cc1OC(C)=O	none (no result: PNC assembly inh, HPGD block)
